RE007 growth inh – less growth of the S. pombe RE007 Vpr strain | S. pombe RE007 Vpr strain, BacTiter-Glo ATP luminescence, 24 h | Potency, µM (series often up to 92.2 µM), inactives show at the highest dose activity change, negative = less growth, most hits filed as inhibitors | 0.21% of 360,000 active; active = well fitted falling curve with a large enough effect; inconclusive = small, poorly fitted or top-dose-only effect; inactive = no such curve, though single readings can be large or run the other way; also: nearly all actives have a fitted effect of over 50% in size
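Fission yeast strain RE007, carrying one chromosomally integrated HIV-1 vpr copy, was seeded at OD 0.01 in PMG+AL medium with 23 nL pinned compound. After 24 h at 30 °C and 99% humidity, viability was read by BacTiter-Glo luminescence.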
AmpC detergent – blocks E. coli AmpC beta-lactamase in detergent assay. P00811. AmpC hydrolysis of nitrocefin, absorbance 480 nm, 0.01% Triton. Potency, µM (titrated, usually from 114 µM), without a hit: at the top dose activity change, negative = inhibition, actives largely listed as inhibitors. 0.041% of 370,000 active;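 also: 0% = no-compound wells and -100% = no-enzyme wells; nearly all actives have a fitted effect of over 25% in size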
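20 mM phosphate pH 7.0 + 0.01% (detergent screen) or 0.0001% Triton X-100; 5.3 nM AmpC reagent; cpd preinc 15 min RT; nitrocefin (800 uM stock) to start; A480 q20 s × 4 min; Activity was normalised to no-enzyme and no-compound control wells.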
Giardia FBPA inh – inhibitors of Giardia lamblia fructose-1,6-bisphosphate aldolase; A8B2U2; purified Giardia FBPA; Potency, µM (top dose mostly 59.6 µM), for inactives: at the top dose activity, negative = inhibition, most hits filed as inhibitors; 0.71% of 290,000 active; AID 2451; also: nearly all actives have a fitted effect of over 55% in size
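40 nM FBPA preincubated 10 min at RT with compound (up to 57.5 uM final), then substrate plus GAPDH/TPI/NAD/arsenate coupling and diaphorase/resazurin added. Fluorescence read after 20 min at RT, 525/598 nm.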
LmPK inh – blocks Leishmania mexicana pyruvate kinase activity | purified LmPK, Kinase-Glo ATP luminescence, 1 h | Potency, µM (titrated, usually from 57.5 µM), inactives show at the top dose activity change, negative = inhibition, usual class: inhibitors | 0.37% of 290,000 active | AID 1721
Target sequence (Q27686 whole entry, looked up): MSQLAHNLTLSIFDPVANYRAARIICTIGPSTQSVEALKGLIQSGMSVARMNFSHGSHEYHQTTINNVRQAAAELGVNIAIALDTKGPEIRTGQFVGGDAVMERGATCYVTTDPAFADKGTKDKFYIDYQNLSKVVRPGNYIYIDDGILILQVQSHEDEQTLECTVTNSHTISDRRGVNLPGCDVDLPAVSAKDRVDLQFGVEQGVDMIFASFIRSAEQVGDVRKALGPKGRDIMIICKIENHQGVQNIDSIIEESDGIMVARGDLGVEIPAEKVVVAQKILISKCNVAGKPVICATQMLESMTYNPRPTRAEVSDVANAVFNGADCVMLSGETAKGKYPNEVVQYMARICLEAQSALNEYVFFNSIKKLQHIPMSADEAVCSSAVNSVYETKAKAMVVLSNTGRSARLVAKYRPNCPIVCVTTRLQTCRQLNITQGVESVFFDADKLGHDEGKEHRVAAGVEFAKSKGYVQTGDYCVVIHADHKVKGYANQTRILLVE
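Kinase-Glo luminescence read after 1 h RT reaction of 0.1 nM LmPK with 0.5 mM PEP and 0.1 mM ADP. Activity scaled between uninhibited and enzyme-free controls.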
AmpC inh no detg – inhibitors of E. coli AmpC beta-lactamase without detergent; P00811; AmpC nitrocefin hydrolysis, absorbance 480 nm, 0.0001% Triton; Potency, µM (titrated, usually from 57.1 µM), for inactives: at the highest dose activity change, negative = inhibition, hits mostly inhibitors; 0.52% of 330,000 active;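 also: plate controls were no compound for no effect and no enzyme for full effect; nearly all actives have a fitted effect of over 20% in size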
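20 mM phosphate pH 7.0 + 0.01% (detergent screen) or 0.0001% Triton X-100; 5.3 nM AmpC reagent; cpd preinc 15 min RT; nitrocefin (800 uM stock) to start; A480 q20 s × 4 min; Activity was normalised to no-enzyme and no-compound control wells.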
TbPYK inhibitor – inhibitors of Trypanosoma brucei pyruvate kinase | Q57TT1 | TbPYK enzyme, Kinase-Glo Plus ATP luminescence, 45 min | Potency, µM (doses to about 76.8 µM), for the others: at the top dose activity, negative = inhibition, most hits filed as inhibitors | 0.12% of 410,000 active; also: nearly all actives have a fitted effect of over 50% in size
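Enzyme and substrate buffer are dispensed first and compound is pin-transferred. ADP at 130 uM final then starts the reaction, which runs 45 min at room temperature. Detection reagent is added for 10 min before luminescence is imaged.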
An asterisk follows results filed as active; ? = inconclusive; / = no result given; [ ] = remark or other dose. Rows were chosen to be rich in hits. Some 1.4% of all compounds tested hit in one or more screens of this group. Unless noted, calls follow the shape of the dose curve; as a rule, active = well fitted curve in the direction sought with a large enough effect; inconclusive = small, poorly fitted or top-dose-only effect, or another doubt; inactive = no such curve, though single readings can be large; an effect the other way counts as inactive or inconclusive. Unless noted, % is scaled to controls: 0 for no effect and ±100 for the full control effect; potency is read from the fitted curve at half-maximal effect.

SMILES	RE007 growth inh	AmpC detergent	Giardia FBPA inh	LmPK inh	AmpC inh no detg	TbPYK inhibitor
O=c1c2[nH]c3ccc(F)cc3c2ncn1CCN1CCOCC1	-3.5%	?	0.4%	5.3%	-8.4%	4.7%
O=C1c2ccccc2-c2onc3ccc(NCc4ccco4)c1c23	28.2µM*	-15.4%	?	-26.1%	?	-23.2%
Cc1ccc(C=C2C(=O)c3ccccc3C2=O)s1	?	-2.3%	-18.0%	12.6µM*	-16.8%	-28.1%
Nc1c(C(=O)N2CCOCC2)sc2nc(N3CCOCC3)c3c(c12)CCCC3	9.6%	-2.0%	-5.5%	-26.5%	16.2%	15.8µM*
NS(=O)(=O)c1ccc(CCNC(=O)c2ccccc2OCc2ccc(F)cc2)cc1	4.9%	?	5.5%	2.0%	11.2µM*	4.0%
CSc1ccc(CCNC(=O)CCc2c(C)nc3c(-c4ccccc4)c(C)nn3c2C)cc1	/	0.3%	/	/	/	1.0%
Cc1csc(N/N=C/c2ccc(O)c([N+](=O)[O-])c2)n1	9.4%	3.9%	?	?	-50.3%	-17.0%
COc1ccccc1-c1cc(=O)c2cc(O)ccc2o1	/	/	0.3%	/	/	/
O=[N+]([O-])c1cc([N+](=O)[O-])c2oc(-c3ccccc3)c(Br)c2c1O	28.2µM*	-4.6%	3.6%	-6.6%	-45.3%	10.4%
CN(CC(=O)Nc1ccccc1Br)C(=O)CCc1nc2ccccc2c(=O)[nH]1	-20.7%	?	/	/	-9.5%	0.2%
Brc1cccc(-c2n[nH]c(-c3ccccc3)n2)c1	?	-3.6%	-10.8%	-11.1%	8.91µM*	1.3%
COc1ccc(N2C(=O)NC(=O)/C(=C/c3ccc([N+](=O)[O-])s3)C2=O)cc1	?	-2.4%	?	-2.4%	-33.9%	12.6µM*
CCOC(=O)c1cc(-c2ccccc2)n(-c2cccc(C(=O)Nc3cccc(F)c3)c2)c1C	/	7.4%	/	/	/	12.6%[15.4 µM]
CCN1CCN(C(c2ccc(OC)cc2)c2c(O)cc(C)n(Cc3ccco3)c2=O)CC1 (stereo not drawn)	/	-1.4%	/	/	/	-17.3%
CCOC(=O)c1c(NC(=O)c2nc(S(C)(=O)=O)ncc2Cl)sc(C(C)=O)c1C	/	1.6%	/	/	/	0.0%
CCOC(=O)c1ccc(N2C(=O)CC(N(C)CCc3ccc(OC)c(OC)c3)C2=O)cc1 (stereo not drawn)	3.98µM*	-0.1%	-6.3%	9.4%	122.3%	-4.9%
Cc1cc(SCC(=O)N/N=C/c2ccc(O)c(O)c2O)c(C)cc1Br	?	-0.2%	3.54µM*	-4.0%	17.8µM*	9.8%
O=C1C(=Cc2cccs2)C(=O)c2ccccc21	/	-0.3%	?	14.1µM*	-10.5%	-19.3%
O=[N+]([O-])c1cccc(-c2ccc(/C=N/NC(=S)NCc3ccco3)o2)c1	-0.3%	-4.2%	3.1%	6.9%	8.91µM*	-4.8%
Nc1ccc2c(c1)Cc1ccccc1-2	-15.8%	?	4.6%	-0.2%	-15.1%	-3.4%
CCCCn1nc2cc(C(=O)NCc3ccc4c(c3)OCO4)ccc2c1OCC	45.8%	3.2%	8.9%	-1.2%	0.316µM*	3.0%
CCCCCCCC(=O)CC[C@H]1[C@@H](C/C=C/CCCC(=O)OC(C)C)[C@@H](O)C[C@H]1O	/	/	/	/	/	-8.3%
COc1ccc(OC)c(N=Cc2c(O)c3ccccc3oc2=O)c1	-1.9%	-2.3%	-24.9%	-0.3%	-14.8%	-0.9%
Cc1c(O)nc(SCC(=O)Nc2ccc3c4c(cccc24)CC3)n(-c2ccccc2)c1=O	13.2%	-2.0%	1.7%	0.4%	35.5µM*	-0.9%
C[C@@H]1O[C@@]2(CS1)CN1CCC2CC1	/	/	/	/	/	-7.0%
COc1ccc(SN=C2C(C)=CC(=O)C=C2C)cc1	-5.1%	?	4.0%	2.0%	-18.1%[11.4 µM]	0.9%
Cc1ccc(-n2nnnc2SCC(=O)Nc2sc(C)c(C)c2C#N)cc1C	6.3%	-2.0%	-0.4%	-4.1%	0.316µM*	-10.3%
O=C(Nc1ccc2nn(-c3ccc(F)cc3)nc2c1)c1cccc2c(Cl)cccc12	/	-2.0%	/	/	/	-1.9%
Cc1cc(=O)n2nc(N3CCC(C(=O)Nc4c(C)cccc4C)CC3)sc2n1	/	19.9%	/	/	/	-5.9%

From PubChem
